From PubChem
A selection: hits, their analogues and other compounds. The true share with any hit is near 10%.
G9a block – qHTS Assay for Inhibitors of Histone Lysine Methyltransferase G9a | Histone-lysine N-methyltransferase EHMT2 (Homo sapiens), Q96KQ7 | G9a H3K9 monomethylation, AlphaScreen, 2 h | Potency, µM (highest dose often 102 µM), inactives show at the top dose activity, negative = inhibition, hits mostly inhibitors | 8.8% of 350,000 active; also: % is scaled to controls: 0 for no effect and ±100 for the full control effect; nearly all actives have a fitted effect of over 75% in size
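Quantitative HTS format: methyltransferase activity on a biotin-tagged H3K9 peptide is measured by AlphaScreen, using a rabbit anti-monomethyl-H3K9 antibody with streptavidin donor and anti-IgG acceptor beads. Final levels are 20 nM enzyme, 500 nM peptide, 20 uM SAM; 2 h RT.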
BAZ2B block – qHTS Assay for Inhibitors of BAZ2B | Bromodomain adjacent to zinc finger domain protein 2B (Homo sapiens), Q9UIF8 | AlphaScreen BAZ2B-H3K14Ac peptide displacement | Potency, µM (top dose mostly 114 µM), for the others: top-dose activity change, negative = inhibition, most hits filed as inhibitors | 4.4% of 360,000 active; also: % is scaled to controls: 0 for no effect and ±100 for the full control effect; nearly all actives have a fitted effect of over 60% in size
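BAZ2B 50 nM plus b-H3(5-23)K14Ac 50 nM, PBS pH 7.4/0.01% Tween-20, 30 min RT; compound added (max 110 uM), 30 min RT; streptavidin donor/Ni-chelate acceptor beads 10 ug/mL final, 20 min dark; AlphaScreen read.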
GLS inh – qHTS for Inhibitors of Glutaminase (GLS) | Glutaminase kidney isoform, mitochondrial (Homo sapiens), O94925 | GLS enzymatic activity, qHTS titration | Potency, µM (titrated, usually from 45.5 µM), without a hit: top-dose activity change, negative = inhibition, most hits filed as inhibitors | 0.21% of 410,000 active; also: % is scaled to controls: 0 for no effect and ±100 for the full control effect
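Glutamate formation by hKGA was monitored fluorometrically using coupled glutamate oxidase, HRP and Amplex Red. Substrate was added as 1 mM L-glutamine solution; incubation was 30 min at RT after an initial read.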
HP1b binding inh – HTS for Inhibitors of HP1-beta Chromodomain Interactions with Methylated Histone Tails; Potency, µM (top dose mostly 114 µM), for the others: at the highest dose activity change, negative = inhibition, hits mostly inhibitors; AID 540317, 2011; 0.56% of 390,000 active; AlphaScreen HP1-beta / biotin-H3K9me3 peptide binding; Chromobox protein homolog 1 (Homo sapiens), P83916; also: nearly all actives have a fitted effect of over 70% in size
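AlphaScreen: HP1-beta (50 nM) preformed 30 min with biotin-H3(1-18)K9me3 peptide (50 nM) in PBS pH 7.4, 0.01% Tween-20. Compound added for 30 min at RT, then streptavidin donor/nickel chelate acceptor beads (10 ug/mL) for 30 min.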
JMJD2A Tudor inh – qHTS Assay for Inhibitors of JMJD2A-Tudor Domain; Potency, µM (highest dose often 114 µM), inactives show at the highest dose activity change, negative = inhibition, actives largely listed as inhibitors; AID 504339, 2011; 4.4% of 390,000 active; Lysine-specific demethylase 4A (Homo sapiens), O75164; AlphaScreen JMJD2A-Tudor / H3K4me3 peptide binding; also: % is scaled to controls: 0 for no effect and ±100 for the full control effect; nearly all actives have a fitted effect of over 50% in size
Target sequence (O75164 whole entry, looked up, the tested form may be a part): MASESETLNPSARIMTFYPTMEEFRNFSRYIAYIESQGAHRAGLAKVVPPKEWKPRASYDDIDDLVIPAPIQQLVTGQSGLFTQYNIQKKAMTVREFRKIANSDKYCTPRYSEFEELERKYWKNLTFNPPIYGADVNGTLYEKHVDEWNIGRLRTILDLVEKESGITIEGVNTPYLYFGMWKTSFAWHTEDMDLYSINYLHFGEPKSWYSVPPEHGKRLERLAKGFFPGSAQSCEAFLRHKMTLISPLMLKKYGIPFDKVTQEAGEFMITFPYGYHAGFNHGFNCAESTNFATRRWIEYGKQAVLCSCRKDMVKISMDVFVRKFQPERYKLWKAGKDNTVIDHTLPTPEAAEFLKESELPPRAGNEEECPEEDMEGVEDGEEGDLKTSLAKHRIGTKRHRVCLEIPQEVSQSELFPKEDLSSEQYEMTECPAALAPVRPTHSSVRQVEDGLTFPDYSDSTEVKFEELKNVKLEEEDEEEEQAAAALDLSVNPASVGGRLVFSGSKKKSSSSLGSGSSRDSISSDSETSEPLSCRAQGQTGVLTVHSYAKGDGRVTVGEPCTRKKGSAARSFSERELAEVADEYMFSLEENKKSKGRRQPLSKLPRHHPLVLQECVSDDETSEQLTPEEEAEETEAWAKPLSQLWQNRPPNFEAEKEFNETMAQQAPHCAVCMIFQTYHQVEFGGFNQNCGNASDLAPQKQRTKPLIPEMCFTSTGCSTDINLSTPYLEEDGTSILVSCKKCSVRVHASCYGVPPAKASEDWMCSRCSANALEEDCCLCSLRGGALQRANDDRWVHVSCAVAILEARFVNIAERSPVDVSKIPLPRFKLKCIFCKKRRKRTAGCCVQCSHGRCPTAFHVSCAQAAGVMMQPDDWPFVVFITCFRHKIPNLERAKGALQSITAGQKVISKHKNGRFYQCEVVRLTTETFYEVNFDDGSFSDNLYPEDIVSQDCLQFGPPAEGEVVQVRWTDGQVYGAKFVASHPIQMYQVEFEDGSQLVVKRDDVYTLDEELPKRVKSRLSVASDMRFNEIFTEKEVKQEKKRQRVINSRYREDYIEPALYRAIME
Active calls of the source: *; ? = inconclusive; / = no result given; [ ] = remark or other dose. Calls follow the shape of the dose curve; as a rule, active = well fitted curve in the direction sought with a large enough effect; inconclusive = small, poorly fitted or top-dose-only effect, or another doubt; inactive = no such curve, though single readings can be large; an effect the other way counts as inactive or inconclusive. Potency is read from the fitted curve at half-maximal effect.

SMILES | G9a block | BAZ2B block | GLS inh | HP1b binding inh | JMJD2A Tudor inh
CC1=CC2=NC(=O)/C(=C\c3ccc(-c4cccc(Cl)c4)o3)C(=N)N2O1 | 1%[59 µM] | 3% | -3% | 22% | -1%
COc1ccc(Cl)cc1NC(=O)CN(C)C(=O)c1ccc(N2CCCCCC2)c([N+](=O)[O-])c1 | 22µM* | ? | 6% | ? | ?
c1ccc(-c2cnc(CSc3nnc4ccccn34)o2)cc1 | 10µM* | 1% | -7% | 31% | -11%
O=C(CN1CCCc2ccccc21)N/N=C/c1c(O)ccc2ccccc12 | 40µM* | -12% | 15% | ? | ?
CN1CCC(OC(=O)c2cc3cc(Cl)cc(Cl)c3oc2=O)CC1 | ? | -22% | 1% | 12% | -21%
COc1ccc(Nc2nc3c([nH]2)c(=O)[nH]c(=O)n3C)cc1 | 50µM* | -14% | 48% | 9% | -24%
CN1CCN(Cc2cccc(Oc3ccccc3)c2)CC1 | 71µM* | 0% | -6% | 18% | -20%
Cc1nnc(Sc2cc(NCCCO)c([N+](=O)[O-])c3nonc23)s1 | 5.6µM* | -25% | ? | 13µM* | 28µM*
COc1ccc(CCNC(=O)c2ccc(CN3CCC(Cc4ccccc4)CC3)cc2)cc1OC | -10%[59 µM] | -1% | 5% | 18% | -19%
N#CC1(NC(=O)COC(=O)C2=COCCO2)CCCCC1 | -8%[2.33 µM] | -17% | -5% | 57% | 2%
CCOC(=O)/C(=N/Nc1ccc(C)cc1)S(=O)(=O)c1ccc(Cl)cc1 | 14µM* | -36% | -3% | 29% | -24%
Oc1ccccc1C=NN=Cc1c(O)ccc2ccccc12 | / | / | 6% | 47% | -5%
CCC(=O)Nc1ccc(-c2nnc(SCC(=O)NCC3CCCO3)n2C)cc1 (centres undefined) | 8.9µM* | 3% | 1% | 25% | -10%
Cc1cccc(Oc2ccccc2NC(=O)CSCC(=O)Nc2cc(C)on2)c1 | 10µM* | -32% | -2% | 9% | -8%
COc1ccc(Oc2cc(Cl)nc(N)n2)cc1 | 50µM* | -19% | -1% | 36% | -5%
O=C(C1CCC1)N1CCc2cc(S(=O)(=O)NCCN3CCN(c4ccccc4F)CC3)ccc21 | 29%[0.501 µM] | -33% | 8% | -8% | -33%
COC(=O)c1ccc[n+](CC(=O)c2ccc(Br)cc2)c1 | 5%[59 µM] | 2% | -2% | 32% | -18%
CCOc1ccc(N2CC(C(=O)NCCN3C(=O)S/C(=C/c4cccnc4)C3=O)CC2=O)cc1 (centres undefined) | 14µM* | 3% | 0% | 48% | -9%
O=C(Cc1sc(-c2ccccc2Cl)nc1-c1ccccc1)Nc1ccccc1 | -17% | 3% | 2% | 22% | -8%
CC(C)CN1CCN(Cc2nc3ccccc3s2)CC1CCO (centres undefined) | ? | -7% | -12% | 33% | -7%
O=C1NC(=O)C2(CCCCCC2)N1 | / | / | -8% | 43% | -8%
O=c1[nH]c(SCc2ccccc2Cl)nc2c1CCC2 | 6%[12.7 µM] | -6% | 2% | 28% | -8%
CCN(CC)c1ccc(NC(=O)CCS(=O)(=O)c2ccc3c(c2)oc(=O)n3C)c(C)c1 | ? | 7%[57.1 µM] | -5% | 19% | -14%
O=C(Nc1ccnn1C1CCN(CC2CC=CCC2)CC1)c1ccccc1 (centres undefined) | 6%[12.7 µM] | 3% | -6% | 51% | 2%
O=C(O)CSCc1nc2scc(-c3ccccc3)c2c(=O)[nH]1 | 50µM* | -24% | -10% | 11% | -5%[57.1 µM]
SMILES | G9a block | BAZ2B block | GLS inh | HP1b binding inh | JMJD2A Tudor inh
COc1cccc(NC(=O)COC(=O)COc2ccccc2[N+](=O)[O-])c1 | -12%[59 µM] | -33% | -1% | 5% | -28%
Cc1ccc(NC(=O)CCNCc2ccco2)cc1S(=O)(=O)N(C)C | 8.9µM* | 50µM* | 1% | ? | 1.8µM*
Cc1ccc2c(c1)CCCN2C(=O)c1ccoc1C | -1%[12.7 µM] | -22% | 8% | 2% | -24%
CC(=O)N1CCN(CC(=O)Nc2ccc(C)c(S(=O)(=O)N(C)C)c2)CC1 | 4.5µM* | 79µM* | -3% | ? | 5.6µM*
Cn1cc(CNCc2ccc(OC(F)(F)F)cc2)c(-c2ccc3c(c2)OCCO3)n1 | -1% | -1% | 0% | 12% | -23%
COc1ccc(-c2csc(NC(=O)C3CCCO3)n2)cc1 (centres undefined) | 13µM* | ? | -1% | 13% | ?
CCCCCOc1ccc(Br)cc1CSC(=N)N | -12%[59 µM] | 6% | -6% | 14% | -31%
CCC(CO)Oc1cc(NCc2ccc(Cl)cc2Cl)c2ncn(C(C)C)c2c1 (centres undefined) | / | / | 31% | -18% | 40µM*
CC(C)(C)NC(=S)N1CCC2CC1c1cc(-c3ccc4c(c3)OCO4)ccc12 (centres undefined) | / | / | 16µM* | / | /
O=[N+]([O-])c1cccc(C=Nc2cccc3ccccc23)c1O | / | ? | 19% | 3% | ?
Cc1ccc(/C=C(\C#N)C(=O)Nc2ccc(Br)cc2)o1 | 5%[59 µM] | -2% | 6% | 43% | -7%
CCOc1ccc(C2/C(=C(\O)c3ccc4c(c3)OCCO4)C(=O)C(=O)N2CCN2CCOCC2)cc1OC (centres undefined) | 45µM* | -33% | -16% | 18% | -6%
O=C(NCc1ccco1)c1noc2c1CCCCC2 | 21%[12.7 µM] | 6% | -3% | 17% | -11%
CNc1nc(-c2c(C)[nH]c3ccc(OC)cc23)cs1 | 40µM* | 50µM* | 15% | -3% | ?
Cc1onc(-c2ccccc2)c1-c1n[nH]c(=S)n1-c1ccc(C(=O)O)cc1 | ? | ? | 23% | 29% | 45µM*
O=[N+]([O-])c1ccc(S(=O)(=O)c2ccccc2)nc1 | 40µM* | 13% | 3% | 24% | -19%
COc1ccccc1/C=C/C=N/n1c(COc2ccccc2)n[nH]c1=S | 3.5µM* | -4% | -17% | -8% | ?
CC(C)C(=O)NC(c1cccc([N+](=O)[O-])c1)c1ccc2cccnc2c1O (centres undefined) | / | 25µM* | -23% | 29% | ?
CCOC(=O)c1[nH]c(C)c(/C(O)=C2\C(=O)C(=O)N(CCCN3CCOCC3)C2c2cccnc2)c1C (centres undefined) | 22µM* | -8% | 0% | 35% | -15%
FC(F)(F)c1cccc(Nc2cc(-c3ccccc3)nc3ncnn23)c1 | 21% | -2% | -3% | 37% | -10%
